Experiments:
Experiment in all cases: log2 ratio of Biotin-Ahx-Ub-VS probe labelling (fragment/DMSO); higher = less target engagement (more negative = stronger competition), active = hit call of the paper (q ≤ 0.05, log2 ratio ≤ -1)
Settings in all cases: compound concentration: 200 uM; treatment time: 3 h
USP34 = USP34 (UniProt Q70CQ2)
In short: (§1)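 Average log2 ratios of fragment over vehicle were obtained by unpaired t-test from global-median-normalised Spectronaut label-free quantities. Proteins with ≥2 unique peptides were included. HEK293T lysate (495 µg per sample) was treated in triplicate with fragment at 200 µM or vehicle for 3 h, then with Biotin-Ahx-Ub-VS at 0.5 µM final for 1 h, and labelled DUBs were NeutrAvidin-enriched and run by diaPASEF LC-MS/MS.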

USP36 = target: T1, USP36 (UniProt Q9P275)
T1 sequence (whole entry): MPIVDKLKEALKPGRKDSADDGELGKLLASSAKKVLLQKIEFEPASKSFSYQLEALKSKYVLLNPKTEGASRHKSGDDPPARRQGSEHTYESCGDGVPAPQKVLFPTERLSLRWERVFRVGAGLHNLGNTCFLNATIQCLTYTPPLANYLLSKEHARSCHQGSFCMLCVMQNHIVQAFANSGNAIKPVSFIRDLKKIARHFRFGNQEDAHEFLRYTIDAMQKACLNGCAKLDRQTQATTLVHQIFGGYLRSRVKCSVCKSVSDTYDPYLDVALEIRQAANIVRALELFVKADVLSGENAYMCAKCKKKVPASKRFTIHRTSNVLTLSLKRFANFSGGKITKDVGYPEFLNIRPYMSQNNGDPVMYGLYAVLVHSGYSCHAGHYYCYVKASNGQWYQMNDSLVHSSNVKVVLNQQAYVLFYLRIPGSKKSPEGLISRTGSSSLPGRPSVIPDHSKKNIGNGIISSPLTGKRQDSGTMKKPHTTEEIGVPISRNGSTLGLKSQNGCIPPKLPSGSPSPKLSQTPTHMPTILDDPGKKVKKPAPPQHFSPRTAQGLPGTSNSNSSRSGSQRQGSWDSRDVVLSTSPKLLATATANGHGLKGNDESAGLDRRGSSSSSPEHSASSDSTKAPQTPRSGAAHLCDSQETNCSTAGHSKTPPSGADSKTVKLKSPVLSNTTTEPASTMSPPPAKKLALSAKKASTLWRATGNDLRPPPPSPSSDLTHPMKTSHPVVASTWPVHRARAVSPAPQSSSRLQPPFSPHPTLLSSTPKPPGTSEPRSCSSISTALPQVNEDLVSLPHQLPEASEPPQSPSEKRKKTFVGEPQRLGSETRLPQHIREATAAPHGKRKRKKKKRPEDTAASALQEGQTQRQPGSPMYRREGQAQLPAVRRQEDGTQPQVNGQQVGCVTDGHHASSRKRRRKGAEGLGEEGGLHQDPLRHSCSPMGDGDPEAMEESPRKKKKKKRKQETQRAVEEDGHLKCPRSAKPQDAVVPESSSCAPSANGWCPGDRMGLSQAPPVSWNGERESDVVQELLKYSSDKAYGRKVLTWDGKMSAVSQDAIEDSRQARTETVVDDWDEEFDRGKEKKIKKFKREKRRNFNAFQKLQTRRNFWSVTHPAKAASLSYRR
In short: as §1

USP38 = target: T2, USP38 (UniProt Q8NB14)
T2 sequence (whole entry): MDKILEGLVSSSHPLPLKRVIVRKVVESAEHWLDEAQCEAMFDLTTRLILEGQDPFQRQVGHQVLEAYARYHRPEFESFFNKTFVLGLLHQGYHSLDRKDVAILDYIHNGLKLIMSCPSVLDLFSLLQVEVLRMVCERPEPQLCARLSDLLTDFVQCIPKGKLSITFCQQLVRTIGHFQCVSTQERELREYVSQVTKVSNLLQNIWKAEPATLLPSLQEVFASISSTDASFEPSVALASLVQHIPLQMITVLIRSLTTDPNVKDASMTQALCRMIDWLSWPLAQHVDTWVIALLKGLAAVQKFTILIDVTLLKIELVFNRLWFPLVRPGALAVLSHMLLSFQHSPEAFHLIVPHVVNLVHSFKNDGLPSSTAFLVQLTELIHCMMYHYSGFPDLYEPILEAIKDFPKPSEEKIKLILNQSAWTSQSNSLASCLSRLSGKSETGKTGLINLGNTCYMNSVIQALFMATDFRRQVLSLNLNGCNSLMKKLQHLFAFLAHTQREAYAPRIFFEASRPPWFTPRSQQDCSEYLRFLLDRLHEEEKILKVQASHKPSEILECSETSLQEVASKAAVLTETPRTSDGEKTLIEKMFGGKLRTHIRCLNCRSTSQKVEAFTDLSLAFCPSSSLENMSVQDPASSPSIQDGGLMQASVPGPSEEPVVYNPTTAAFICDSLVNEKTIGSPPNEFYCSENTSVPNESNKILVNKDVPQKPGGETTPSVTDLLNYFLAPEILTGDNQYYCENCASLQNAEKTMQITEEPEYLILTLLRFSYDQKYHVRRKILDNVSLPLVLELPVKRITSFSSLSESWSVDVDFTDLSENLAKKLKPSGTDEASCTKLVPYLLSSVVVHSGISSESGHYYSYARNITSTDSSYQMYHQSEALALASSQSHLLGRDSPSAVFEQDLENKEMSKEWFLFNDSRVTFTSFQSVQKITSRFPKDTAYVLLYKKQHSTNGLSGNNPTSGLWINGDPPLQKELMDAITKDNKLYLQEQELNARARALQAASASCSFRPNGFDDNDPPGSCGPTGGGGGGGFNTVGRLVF
In short: as §1

USP39 = target: T3, USP39 (UniProt Q53GS9)
T3 sequence (whole entry): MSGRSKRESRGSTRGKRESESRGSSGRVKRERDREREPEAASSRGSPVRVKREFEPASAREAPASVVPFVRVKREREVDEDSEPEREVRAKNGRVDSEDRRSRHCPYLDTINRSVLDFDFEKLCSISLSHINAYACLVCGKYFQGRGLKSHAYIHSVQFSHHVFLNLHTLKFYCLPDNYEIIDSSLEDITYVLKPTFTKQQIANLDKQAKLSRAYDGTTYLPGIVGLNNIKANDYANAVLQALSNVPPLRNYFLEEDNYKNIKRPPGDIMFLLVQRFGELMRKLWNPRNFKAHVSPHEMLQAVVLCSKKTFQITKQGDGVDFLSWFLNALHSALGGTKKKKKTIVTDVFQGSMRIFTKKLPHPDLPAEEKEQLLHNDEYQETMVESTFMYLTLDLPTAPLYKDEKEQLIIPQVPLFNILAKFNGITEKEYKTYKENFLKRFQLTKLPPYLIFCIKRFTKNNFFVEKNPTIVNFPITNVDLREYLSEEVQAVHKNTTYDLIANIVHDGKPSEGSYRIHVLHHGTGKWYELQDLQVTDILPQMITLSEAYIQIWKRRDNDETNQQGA
In short: as §1

USP4 = target: T4, USP4 (UniProt Q13107)
T4 sequence (whole entry): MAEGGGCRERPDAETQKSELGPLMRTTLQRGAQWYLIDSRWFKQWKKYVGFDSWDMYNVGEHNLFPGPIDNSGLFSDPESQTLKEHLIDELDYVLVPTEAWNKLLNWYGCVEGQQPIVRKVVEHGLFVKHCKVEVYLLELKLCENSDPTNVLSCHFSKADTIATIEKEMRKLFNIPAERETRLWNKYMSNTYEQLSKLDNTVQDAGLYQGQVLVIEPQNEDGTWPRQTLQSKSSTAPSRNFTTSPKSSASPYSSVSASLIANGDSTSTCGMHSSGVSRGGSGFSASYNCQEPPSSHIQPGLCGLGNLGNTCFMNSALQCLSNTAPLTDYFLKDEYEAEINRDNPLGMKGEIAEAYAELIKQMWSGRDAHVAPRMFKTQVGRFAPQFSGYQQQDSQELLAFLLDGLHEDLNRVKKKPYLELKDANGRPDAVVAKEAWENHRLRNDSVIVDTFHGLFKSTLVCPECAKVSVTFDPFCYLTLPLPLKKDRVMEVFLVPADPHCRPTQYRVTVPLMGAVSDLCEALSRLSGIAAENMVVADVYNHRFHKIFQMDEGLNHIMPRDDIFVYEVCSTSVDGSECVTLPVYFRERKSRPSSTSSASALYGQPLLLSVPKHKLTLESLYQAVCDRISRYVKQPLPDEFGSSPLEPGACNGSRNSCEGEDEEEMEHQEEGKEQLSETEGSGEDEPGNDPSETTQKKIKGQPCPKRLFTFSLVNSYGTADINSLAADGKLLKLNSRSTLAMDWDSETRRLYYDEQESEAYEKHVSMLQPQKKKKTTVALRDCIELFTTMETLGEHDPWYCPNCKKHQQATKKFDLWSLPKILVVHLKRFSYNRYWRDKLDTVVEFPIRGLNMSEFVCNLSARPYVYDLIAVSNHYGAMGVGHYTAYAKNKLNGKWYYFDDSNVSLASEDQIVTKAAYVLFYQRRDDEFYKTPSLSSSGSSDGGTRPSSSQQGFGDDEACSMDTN
In short: as §1

Measured: log2 ratio of Biotin-Ahx-Ub-VS probe labelling

Chain of USP34 (Q70CQ2 whole entry, the tested form may be a part): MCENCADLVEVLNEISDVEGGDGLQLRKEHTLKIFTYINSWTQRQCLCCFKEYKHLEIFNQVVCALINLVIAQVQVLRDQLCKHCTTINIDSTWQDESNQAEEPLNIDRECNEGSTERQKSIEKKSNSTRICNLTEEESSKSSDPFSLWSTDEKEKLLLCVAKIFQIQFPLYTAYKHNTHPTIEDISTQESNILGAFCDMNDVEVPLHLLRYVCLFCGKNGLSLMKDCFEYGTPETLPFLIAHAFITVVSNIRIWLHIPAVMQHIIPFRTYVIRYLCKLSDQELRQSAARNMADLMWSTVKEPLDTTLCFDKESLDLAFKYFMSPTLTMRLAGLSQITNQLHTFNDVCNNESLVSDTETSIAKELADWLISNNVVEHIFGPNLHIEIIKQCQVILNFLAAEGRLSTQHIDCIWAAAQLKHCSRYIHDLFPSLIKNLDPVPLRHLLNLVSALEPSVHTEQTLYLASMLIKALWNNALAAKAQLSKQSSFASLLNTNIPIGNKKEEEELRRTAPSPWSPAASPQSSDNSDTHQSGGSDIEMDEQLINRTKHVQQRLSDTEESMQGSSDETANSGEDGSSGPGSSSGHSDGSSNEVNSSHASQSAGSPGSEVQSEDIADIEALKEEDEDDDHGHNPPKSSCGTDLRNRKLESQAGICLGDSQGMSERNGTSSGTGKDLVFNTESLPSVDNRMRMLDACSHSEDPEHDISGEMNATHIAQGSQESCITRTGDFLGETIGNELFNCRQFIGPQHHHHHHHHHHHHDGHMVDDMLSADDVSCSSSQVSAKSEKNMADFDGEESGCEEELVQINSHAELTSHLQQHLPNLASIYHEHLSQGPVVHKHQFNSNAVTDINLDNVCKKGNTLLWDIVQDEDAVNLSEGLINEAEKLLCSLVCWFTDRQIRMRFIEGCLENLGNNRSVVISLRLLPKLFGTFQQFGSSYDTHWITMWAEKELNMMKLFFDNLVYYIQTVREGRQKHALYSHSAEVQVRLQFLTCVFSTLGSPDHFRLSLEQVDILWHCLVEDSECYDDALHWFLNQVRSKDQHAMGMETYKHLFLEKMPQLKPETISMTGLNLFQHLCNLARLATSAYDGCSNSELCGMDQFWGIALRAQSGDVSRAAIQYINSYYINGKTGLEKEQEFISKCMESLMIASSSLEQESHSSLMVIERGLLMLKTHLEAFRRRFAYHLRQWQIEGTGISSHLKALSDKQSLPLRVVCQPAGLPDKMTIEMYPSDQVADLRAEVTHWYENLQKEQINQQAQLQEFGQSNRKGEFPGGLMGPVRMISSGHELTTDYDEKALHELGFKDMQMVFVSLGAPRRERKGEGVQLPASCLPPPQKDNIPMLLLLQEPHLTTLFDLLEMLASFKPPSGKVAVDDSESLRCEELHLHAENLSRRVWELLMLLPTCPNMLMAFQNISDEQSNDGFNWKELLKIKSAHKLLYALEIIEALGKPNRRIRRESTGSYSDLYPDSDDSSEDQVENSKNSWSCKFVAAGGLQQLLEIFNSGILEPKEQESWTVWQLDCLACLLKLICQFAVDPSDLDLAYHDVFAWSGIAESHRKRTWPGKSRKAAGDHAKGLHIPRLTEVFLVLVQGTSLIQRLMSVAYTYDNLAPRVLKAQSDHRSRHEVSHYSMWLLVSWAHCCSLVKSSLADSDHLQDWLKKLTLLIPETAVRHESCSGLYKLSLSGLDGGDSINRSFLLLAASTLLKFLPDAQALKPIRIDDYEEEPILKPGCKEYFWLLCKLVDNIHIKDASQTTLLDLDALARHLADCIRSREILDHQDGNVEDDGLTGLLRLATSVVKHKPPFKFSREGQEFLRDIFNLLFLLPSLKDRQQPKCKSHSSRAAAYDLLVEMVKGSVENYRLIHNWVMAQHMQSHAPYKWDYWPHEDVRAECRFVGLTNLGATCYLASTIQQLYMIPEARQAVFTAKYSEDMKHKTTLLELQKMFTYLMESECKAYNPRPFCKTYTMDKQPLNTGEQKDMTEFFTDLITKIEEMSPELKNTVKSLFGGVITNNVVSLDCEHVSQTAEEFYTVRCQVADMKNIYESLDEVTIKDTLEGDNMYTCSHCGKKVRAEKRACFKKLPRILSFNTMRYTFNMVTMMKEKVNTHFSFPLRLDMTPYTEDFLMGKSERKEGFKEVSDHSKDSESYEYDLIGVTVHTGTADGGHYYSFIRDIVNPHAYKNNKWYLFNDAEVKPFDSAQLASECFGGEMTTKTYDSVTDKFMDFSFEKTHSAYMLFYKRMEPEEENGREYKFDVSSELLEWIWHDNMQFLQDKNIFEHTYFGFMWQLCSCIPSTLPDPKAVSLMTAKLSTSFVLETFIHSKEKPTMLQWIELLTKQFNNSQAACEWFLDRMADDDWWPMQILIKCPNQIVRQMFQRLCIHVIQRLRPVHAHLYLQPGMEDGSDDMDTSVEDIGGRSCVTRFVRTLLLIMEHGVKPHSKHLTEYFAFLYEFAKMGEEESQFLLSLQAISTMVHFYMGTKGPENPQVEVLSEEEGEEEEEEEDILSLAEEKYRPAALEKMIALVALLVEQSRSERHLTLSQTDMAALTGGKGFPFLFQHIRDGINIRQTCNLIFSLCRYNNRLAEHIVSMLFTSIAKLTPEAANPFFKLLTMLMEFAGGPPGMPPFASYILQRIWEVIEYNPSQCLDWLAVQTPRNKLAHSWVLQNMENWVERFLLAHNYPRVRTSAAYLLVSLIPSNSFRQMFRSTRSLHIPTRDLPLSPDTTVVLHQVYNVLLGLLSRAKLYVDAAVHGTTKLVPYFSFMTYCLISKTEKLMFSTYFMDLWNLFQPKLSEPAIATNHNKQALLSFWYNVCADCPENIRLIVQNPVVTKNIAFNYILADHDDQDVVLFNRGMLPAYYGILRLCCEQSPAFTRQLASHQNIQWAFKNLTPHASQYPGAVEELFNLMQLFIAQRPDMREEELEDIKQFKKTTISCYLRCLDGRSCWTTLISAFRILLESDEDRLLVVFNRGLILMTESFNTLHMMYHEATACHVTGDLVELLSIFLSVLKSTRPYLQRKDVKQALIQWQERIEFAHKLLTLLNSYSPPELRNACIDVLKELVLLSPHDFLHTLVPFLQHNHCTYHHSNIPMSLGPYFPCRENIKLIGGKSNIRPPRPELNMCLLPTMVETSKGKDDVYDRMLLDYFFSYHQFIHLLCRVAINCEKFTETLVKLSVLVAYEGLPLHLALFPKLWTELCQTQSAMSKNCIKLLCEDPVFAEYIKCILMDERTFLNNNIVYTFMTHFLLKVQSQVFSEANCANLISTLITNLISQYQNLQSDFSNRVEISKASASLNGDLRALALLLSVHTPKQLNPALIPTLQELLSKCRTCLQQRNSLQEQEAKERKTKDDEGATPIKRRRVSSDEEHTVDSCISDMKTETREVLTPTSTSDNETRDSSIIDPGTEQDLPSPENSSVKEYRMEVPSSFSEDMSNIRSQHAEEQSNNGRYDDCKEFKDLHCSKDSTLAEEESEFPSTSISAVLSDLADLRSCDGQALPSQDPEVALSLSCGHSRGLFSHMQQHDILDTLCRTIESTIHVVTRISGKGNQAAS

COc1cccc(CN(C)C(=O)CCl)c1
inactive: USP34 0.0183 | USP36 -0.187 | USP38 0.0437 | USP39 0.0189 | USP4 -0.4
